The list is not random: actives were taken first. Their share in the collection is about 9.9%.
ALDH1A1 inh – blocks purified human ALDH1A1 activity; P00352; Purified ALDH1A1, NADH fluorescence, propionaldehyde substrate; Potency, µM (top dose mostly 75.3 µM), actives largely listed as inhibitors; 220,000 compounds, 7.3% hits; active = well fitted inhibition curve with a large enough effect, not every such curve was filed as active; inconclusive = small, poorly fitted or top-dose-only effect, or another doubt; inactive = no such curve, though single readings can be large or run the other way
Target sequence (P00352 whole entry, looked up): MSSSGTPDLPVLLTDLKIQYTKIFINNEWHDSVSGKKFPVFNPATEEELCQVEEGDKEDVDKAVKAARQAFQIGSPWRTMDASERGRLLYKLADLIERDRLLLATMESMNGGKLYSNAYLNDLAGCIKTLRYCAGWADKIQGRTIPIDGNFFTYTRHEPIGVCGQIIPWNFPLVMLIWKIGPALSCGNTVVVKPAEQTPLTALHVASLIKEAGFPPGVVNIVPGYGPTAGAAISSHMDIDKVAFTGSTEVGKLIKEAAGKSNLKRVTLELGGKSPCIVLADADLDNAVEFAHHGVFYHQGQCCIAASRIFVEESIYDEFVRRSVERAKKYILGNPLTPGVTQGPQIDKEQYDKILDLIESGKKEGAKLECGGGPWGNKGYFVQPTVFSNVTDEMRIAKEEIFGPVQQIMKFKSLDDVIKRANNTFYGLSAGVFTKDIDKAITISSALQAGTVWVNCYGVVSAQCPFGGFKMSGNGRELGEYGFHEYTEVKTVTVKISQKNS
Tau FP inhib – tau fibrillization inhibition (FP); 280,000 compounds, 0.39% hits; P10636; Potency, µM (top dose mostly 57.7 µM), actives largely listed as inhibitors; K18 P301L tau heparin fibrillization, Alexa594 FP, 6 h; also: nearly all actives have a fitted effect of over 55% in size
Target sequence (P10636 561-689 P618L limits assumed): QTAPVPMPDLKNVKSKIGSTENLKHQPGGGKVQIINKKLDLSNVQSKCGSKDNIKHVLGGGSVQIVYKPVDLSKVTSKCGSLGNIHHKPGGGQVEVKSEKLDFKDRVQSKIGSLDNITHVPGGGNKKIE
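Read-out: fluorescence polarization of Alexa 594-labeled tau (0.24 uM), 555 nm excitation, 632 nm emission. Mixtures held 15 uM unlabeled K18 P301L, compound and 20 uM heparin, pH 7 acetate buffer, incubated 6 hr at 37 C.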
Tau ThT inhib – inhibitors of human tau fibril formation, thioflavin T binding; P10636; recombinant tau K18 P301L, heparin-induced fibrillization, ThT fluorescence; Potency, µM (series often up to 57.4 µM), hits mostly inhibitors; 270,000 compounds, 2.1% hits; also: nearly all actives have a fitted effect of over 55% in size
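Heparin-induced (20 uM) aggregation of recombinant human K18 P301L tau, 15 uM unlabeled with 0.24 uM labeled, pH 7 acetate buffer, 6 hr at 37 C with compound. Fibrils quantified by 30 uM ThT fluorescence after 1 hr ambient incubation.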
KDM4E inh – blocks human JMJD2E demethylase activity; B2RXH2; JMJD2E catalytic domain, FDH-coupled NADH fluorescence (FDH is formaldehyde dehydrogenase); Potency, µM (series often up to 57.1 µM), actives largely listed as inhibitors; 230,000 compounds, 1.6% hits; AID 2147; active = well fitted inhibition curve with a large enough effect, not every such curve was filed as active; inconclusive = small, poorly fitted or top-dose-only effect, or another doubt; inactive = no such curve, though single readings can be large or run the other way; also: nearly all actives have a fitted effect of over 50% in size
Tau fluor counter – counter-screen for tau fibril formation inhibitors | tau K18 P301L (four-repeat tau fragment) Alexa594 fluorescence, heparin fibrillization | Potency, µM (top dose mostly 57.7 µM) | 280,000 compounds, 0.93% hits | AID 1463; also: nearly all actives have a fitted effect of over 55% in size
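Human K18 P301L tau (15 uM unlabeled plus 0.24 uM Alexa 594-labeled, final) in 100 mM sodium acetate pH 7 was mixed with compound and 20 uM heparin and incubated 6 hr at 37 C.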
HPGD block – inhibitors of human 15-hydroxyprostaglandin dehydrogenase (HPGD). P15428. purified HPGD, NADH fluorescence kinetic, PGE2 substrate. Potency, µM, hits mostly inhibitors. 150,000 compounds, 4.3% hits; active = well fitted inhibition curve with a large enough effect, not every such curve was filed as active; inconclusive = small, poorly fitted or top-dose-only effect, or another doubt; inactive = no such curve, though single readings can be large or run the other way
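NADH formation kinetics: reaction with 30 uM PGE2 and 1 mM NAD+ (final), 20 nM enzyme, Tris-HCl pH 8 with Tween 20, after 15 min compound preincubation at room temperature. Fluorescence change, last versus first of five reads.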
Each line names hits and unclear results; the compound was inactive in the other large screens; [ ] = another dose, or the depositor's remark. Unless noted, calls follow the shape of the dose curve; as a rule, active = well fitted curve in the direction sought with a large enough effect; inconclusive = small, poorly fitted or top-dose-only effect, or another doubt; inactive = no such curve, though single readings can be large; an effect the other way counts as inactive or inconclusive.

O=C1CC(N2CCOCC2)C(=O)N1c1cccc(Cl)c1 (stereo unspecified)	ALDH1A1 inh inconclusive
O=C(CNC1CCCCCC1)Nc1ccc(N2CCCC2)cc1	none
O=C1CC(c2ccc(O[C@@H]3OC(CO)[C@@H](O)C(O)C3O)cc2)Oc2cc(O)ccc21 (stereo partly specified)	none
COc1ccc(CN(Cc2ccc(C(=O)O)cc2)C(=S)Nc2ccccc2F)cc1OC	ALDH1A1 inh 12.6µM (no result: HPGD block)
Cc1ccc2c(C)nc(Nc3nc(CSc4nnnn4-c4ccccc4)cc(=O)[nH]3)nc2c1	ALDH1A1 inh 4µM, Tau ThT inhib inconclusive
O=C(NC(=S)Nc1ccc(Oc2ccc(Cl)cc2)cc1)c1ccccc1	ALDH1A1 inh 8.9µM
CCOc1ccccc1NC(=O)Nc1ccc(Br)cc1C	none (no result: HPGD block)
CC(C)(C)OC(=O)N1CCC(C(=O)N2CCOCC2)CC1	none
CC(=O)Nc1ccc(NS(=O)(=O)c2c(C(=O)N3CCC(C)CC3)c(C)n(C)c2C)cc1	none (no result: ALDH1A1 inh, KDM4E inh, HPGD block)
CC(=O)c1sc(NC(=O)c2c(F)cccc2F)nc1-c1ccccc1	ALDH1A1 inh 11µM (no result: HPGD block)
COc1ccc(NC(=S)N2CCC(C(=O)N3CCCCCC3)CC2)cc1	ALDH1A1 inh 14µM
CN(CCCNC(=O)CSc1cc(=O)n(C)c2cc(Cl)ccc12)Cc1ccccc1	none (no result: HPGD block)
Cc1c(C(=O)N2CCCCCC2)c(S(=O)(=O)N(Cc2ccccc2)C(C)(C)C)c(C)n1C	none (no result: ALDH1A1 inh, KDM4E inh, HPGD block)
CCc1cc(C(=O)O)c(NC(=O)C(c2ccccc2)c2ccccc2)s1	ALDH1A1 inh 13µM
CCc1ccc2oc(-c3ccc(C)c(NC(=O)Cc4ccccc4)c3)nc2c1	Tau ThT inhib inconclusive (no result: ALDH1A1 inh, KDM4E inh, HPGD block)
C=CCn1c(N)cc(=O)nc1SCC(=O)N1CCN(c2ccc(F)cc2)CC1	ALDH1A1 inh 14µM
Cc1cc(C)cc(N(C)S(=O)(=O)c2nnc(NC(=O)COc3ccc(Cl)cc3)s2)c1	none (no result: ALDH1A1 inh, KDM4E inh, HPGD block)
CCOc1ccc(C2C(C(N)=O)=C(C)Nc3nc(-c4ccc(OC)cc4)nn32)cc1 (stereo unspecified)	none (no result: ALDH1A1 inh, KDM4E inh, HPGD block)
COc1ccc(C)cc1NC(=O)c1cc2c(=O)n(Cc3cccnc3)ccc2nc1C	none (no result: ALDH1A1 inh, KDM4E inh, HPGD block)
CCc1cccc(NC(=O)CNS(=O)(=O)c2ccc3nc(C)sc3c2)c1	none (no result: ALDH1A1 inh, KDM4E inh, HPGD block)
Cc1ccc(NC(=O)c2cc(S(=O)(=O)c3ccccc3)ccc2Cl)cc1	ALDH1A1 inh 10µM
Oc1ccc(Br)cc1/C=N/N1CCCCC1	Tau ThT inhib inconclusive, HPGD block inconclusive
NC1=NC(=O)CC(C(=O)NCc2ccccc2)S1 (stereo unspecified)	ALDH1A1 inh 18µM
CCOC(=O)c1ccc(Nc2cc(-c3ccccc3)nc(C)n2)cc1	Tau FP inhib inconclusive, Tau ThT inhib inconclusive (no result: ALDH1A1 inh, KDM4E inh, HPGD block)
Cc1csc(NC(=O)CSc2ccc3nnc(CCNS(=O)(=O)c4ccccc4)n3n2)n1	none
COc1ccc(NC(=O)N2CCC3(CC2)CCN(C(=O)c2cnccn2)CC3)cc1	none (no result: Tau FP inhib, Tau ThT inhib, KDM4E inh, Tau fluor counter)
CCCCOc1ccccc1C1CC(=O)Nc2ccc3ccccc3c21 (stereo unspecified)	none (no result: ALDH1A1 inh, KDM4E inh, HPGD block)
Cc1ccc(C2CC(c3ccccc3)=NN2C(=S)Nc2ccccc2)o1 (stereo unspecified)	ALDH1A1 inh 2µM, Tau ThT inhib inconclusive, HPGD block 18µM
COCCNC(=O)COc1ccc(C)cc1C	HPGD block 14µM
CNC(=O)C1CCCN(c2nnc(C)c3c(C)n(-c4ccccc4)nc23)C1 (stereo unspecified)	none (no result: ALDH1A1 inh, KDM4E inh, HPGD block)
CC(/C=C/c1ccc(N(C)C)cc1)=N/N=C1/NC(=O)CC(C(=O)Nc2ccc(Cl)cc2)S1 (stereo unspecified)	ALDH1A1 inh 25µM, Tau ThT inhib 7.9µM, Tau fluor counter 8.9µM[quencher]
O=C(c1cccc2ccccc12)C1CCCN(C(=O)CCCn2cncn2)C1 (stereo unspecified)	ALDH1A1 inh 10µM, KDM4E inh inconclusive (no result: HPGD block)
CCC(=O)N(C1=C(NC)C(=O)c2ccccc2C1=O)C(C)C	none (no result: HPGD block)
CCC(=O)N1c2nc(C(C)C)nn2C2(CCCCC2)[C@@H]2CCCC[C@@H]21	none (no result: ALDH1A1 inh, KDM4E inh, HPGD block)
COc1cc(/C=N/Nc2ccc(S(N)(=O)=O)cc2[N+](=O)[O-])cc(OC)c1O	Tau ThT inhib 1.8µM, Tau fluor counter inconclusive (no result: ALDH1A1 inh, HPGD block)
COC(=O)C1C2C=CC(C3CC23)C1C(=O)OCC(=O)c1ccc(OC)cc1 (stereo unspecified)	ALDH1A1 inh 6.3µM, HPGD block 28µM
Oc1[nH]c2ccccc2c1C=Nc1ccc2c(c1)OCCO2	ALDH1A1 inh inconclusive, Tau ThT inhib 11µM, Tau fluor counter inconclusive (no result: HPGD block)
COc1ccc(CCNC(=O)c2nc(-c3ccc(Cl)cc3)n3c2CCCCC3)c(OC)c1	none (no result: ALDH1A1 inh, KDM4E inh, HPGD block)
CCCOc1cccc(C(=O)NC(=S)Nc2cccc(C(F)(F)F)c2)c1	ALDH1A1 inh 18µM, Tau ThT inhib inconclusive, Tau fluor counter inconclusive
COc1ccc(Cl)cc1NC(=O)CSC1=Nc2ccccc2C2=NC(CC(=O)NCc3cccs3)C(=O)N12 (stereo unspecified)	Tau FP inhib inconclusive, Tau ThT inhib inconclusive (no result: ALDH1A1 inh, KDM4E inh, HPGD block)
Cc1cc(C(=O)N[C@H](c2ccccc2)[C@@]2(C)C[C@@H]2[C@@H](C)C(=O)Nc2ccc3ccccc3c2)no1	ALDH1A1 inh 13µM, Tau FP inhib inconclusive
COCCn1c(C)cc(O)c(C(c2ccccc2F)N2CCN(c3ccccc3)CC2)c1=O (stereo unspecified)	Tau FP inhib inconclusive, Tau ThT inhib inconclusive (no result: ALDH1A1 inh, KDM4E inh, HPGD block)
Cc1ccc(-c2nnc(Nc3ccc(C(N)=O)cc3)c3ccccc23)cc1S(=O)(=O)N1CCCCC1	Tau FP inhib 28µM, Tau fluor counter inconclusive (no result: ALDH1A1 inh, KDM4E inh, HPGD block)
COC(=O)C1=C(O)/C(=C\c2ccc(CNS(=O)(=O)c3ccccc3)o2)N=C1C	ALDH1A1 inh 31.6µM, Tau FP inhib inconclusive, Tau ThT inhib 14.1µM, Tau fluor counter inconclusive
COc1ccc2c(c1)Sc1ccccc1N2	Tau ThT inhib 10µM, Tau fluor counter 10µM[quencher] (no result: HPGD block)
O=C(NCCc1ccc(Cl)cc1)c1ccc(CSCc2cccc(Cl)c2)o1	none (no result: ALDH1A1 inh, KDM4E inh, HPGD block)
O=[N+]([O-])/C(=C\Nc1ccccc1)S(=O)(=O)c1ccccc1	none
Nc1ccc(C(=O)OCC(=O)N2CCc3ccccc3C2)cc1[N+](=O)[O-]	HPGD block 12.6µM

From PubChem
